FLuc counter = counter-screen for miR-21 project: firefly luciferase inhibitors or activators | P08659 | purified FLuc, Km substrates, luminescence inhibition | Potency, µM (titrated, usually from 57.5 µM), for the others: at the top dose activity change, negative = inhibition, hits mostly inhibitors | 360,000 tested, 6.9% active;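 note: plate controls were vehicle for no effect and reference inhibitor for full effect; nearly all actives have a fitted effect of over 55% in size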
Target sequence (P08659 whole entry, looked up): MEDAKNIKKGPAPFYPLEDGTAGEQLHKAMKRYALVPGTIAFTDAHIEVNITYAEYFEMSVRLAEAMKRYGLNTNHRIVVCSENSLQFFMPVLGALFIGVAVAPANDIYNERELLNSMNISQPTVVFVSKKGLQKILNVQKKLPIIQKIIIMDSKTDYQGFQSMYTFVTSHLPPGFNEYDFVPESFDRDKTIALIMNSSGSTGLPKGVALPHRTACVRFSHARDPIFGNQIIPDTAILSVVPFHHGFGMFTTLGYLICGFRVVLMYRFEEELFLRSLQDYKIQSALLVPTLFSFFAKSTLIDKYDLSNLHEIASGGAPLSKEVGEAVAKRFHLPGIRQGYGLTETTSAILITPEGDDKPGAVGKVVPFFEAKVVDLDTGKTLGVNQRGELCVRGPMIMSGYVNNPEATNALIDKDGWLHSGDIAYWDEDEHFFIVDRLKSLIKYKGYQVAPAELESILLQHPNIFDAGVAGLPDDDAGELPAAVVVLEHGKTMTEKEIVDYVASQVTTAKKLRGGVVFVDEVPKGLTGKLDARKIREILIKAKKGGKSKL
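Purified P. pyralis luciferase (10nM final) with 10uM D-luciferin and 10uM ATP (Km levels) in 50mM Tris acetate pH 7.5, 10mM Mg acetate, 0.01% Tween-20, 0.05% BSA; qHTS 6-point titration, ~60 µM downward; luminescence read.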
ELG1 genotoxic = induces genotoxicity in HEK293T cells with luciferase-tagged ELG1; HEK293T ELG1-luciferase reporter, luminescence, 16 h; Potency, µM (titrated, usually from 46 µM), for the others: top-dose activity change, positive = activation, actives largely listed as activators; 330,000 tested, 1.3% active; note: % of control where 0% means no effect; nearly all actives have a fitted effect of over 60% in size
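Step 1: seed 2,000 HEK293T ELG1-luciferase cells per well. Step 2: add compound or DMSO, incubate 16 hr at 37 °C. Step 3: ONE-Glo, 30 min at room temperature, read luminescence.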
NPC1 promoter act = NPC1 promoter activation. 320,000 tested, 2.4% active. Huh7 NPC1 promoter luciferase reporter, 24 h. Potency, µM (series often up to 9.22 µM), inactives show top-dose activation, actives largely listed as activators; note: % of control where 0% means no effect; nearly all actives have a fitted effect of over 60% in size
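Huh7 reporter cells (NPC1 promoter driving luciferase) are dosed with compound for 24 h at 37 °C, 5% CO2; luciferase detection reagent is then added and luminescence measured after 10 min at ambient temperature.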
Rab9 promoter act = activates the Rab9 promoter. Huh7 Rab9 promoter-luciferase reporter, luminescence, 24 h. Potency, µM (series often up to 9.22 µM), for inactives: at the highest dose activation, negative = inhibition, hits mostly activators. 320,000 tested, 2.8% active. AID 485297; note: % of control where 0% means no effect; nearly all actives have a fitted effect of over 60% in size
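Measured in stably transfected Huh7 cells bearing a Rab9 promoter–luciferase construct: 24 h compound treatment at 37 °C, followed by luminescence detection.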
SMN2 splice enh = enhancers of SMN2 splice variant expression. HEK293 SMN2-luciferase splicing reporter, luminescence, 30-36 h. Potency, µM (titrated, usually from 46.1 µM), for the others: top-dose activity change, positive = activation, most hits filed as activators. 210,000 tested, 2.8% active. AID 1458; note: % of control where 0% means no effect; nearly all actives have a fitted effect of over 55% in size
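HEK293 cells carry an SMN2 […]–luciferase reporter in which exon 7 inclusion puts luciferase in frame. Cells were plated 10-12 h before compound addition, then incubated 30-36 h at 37C. ONE-Glo luminescence was read; sodium butyrate at 4.5 mM final served as control.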
* = called active by the depositor; ? = inconclusive; . = no result shown; [ ] = dose if it differs, or a comment. Only some compounds are listed: those with a hit (about 7.4% of all), similar ones and a draw of the others. Calls come from the whole dose curve; as a rule, active = well fitted curve in the direction sought with a large enough effect; inconclusive = small, poorly fitted or top-dose-only effect, or another doubt; inactive = no such curve, though single readings can be large; an effect the other way counts as inactive or inconclusive. Potency is the fitted concentration of half-maximal effect.

SMILES | FLuc counter | ELG1 genotoxic | NPC1 promoter act | Rab9 promoter act | SMN2 splice enh
O=C(O)C1SCCN1S(=O)(=O)c1ccc(N=NN2CCOCC2)cc1 (stereo not drawn) | 1% | 0% | -2% | -8% | .
Cc1ccc(C#N)c(SCc2nnc(-c3ccc(Cl)cc3)o2)n1 | 0.43µM* | ? | -2% | 1% | -82%
CN1CCc2c(sc3c2C(=O)NC(c2ccc(OC(=O)c4ccc(C(C)(C)C)cc4)cc2)N3)C1 (stereo not drawn) | 11µM* | . | . | . | -1%
NC(=S)N/N=C/c1ccccc1OC(=O)/C=C/c1ccccc1 | 27µM* | -3% | 2% | -16% | .
O=c1oc2ccccc2cc1O | . | . | . | . | -5%
CC(=O)Nc1ccc(S(=O)(=O)NCCC(=O)NCCOc2ccccc2)cc1 | 6% | 1% | 0% | 0% | .
COc1ccc(C(=O)Nc2nc(-c3cccs3)cs2)cc1 | 6.7µM* | . | . | . | -34%
CCOc1ccc(N=C(C)c2ccccc2O)cc1 | 21µM* | 0% | 1% | 3% | 3%
C/C(=C\C(=O)c1cccnc1)Nc1ccc(O)cc1 | 17µM* | 16µM* | ? | ? | 27%
O=C(/C=C/c1ccc(-c2ccccc2[N+](=O)[O-])o1)c1ccccc1 | 24µM* | 13% | 16% | 3% | -20%
CC1CCN(S(=O)(=O)c2ccc3c(c2)N(CC(=O)NCCc2ccc(Cl)cc2)C(=O)CO3)CC1 | -10% | . | . | . | 7%
Cn1c(=O)c2c(SCC(=O)N3CCc4ccccc43)nc(-c3ccccc3Cl)nc2n(C)c1=O | -4% | . | . | . | .
CC(=O)Nc1ccc(NC(=O)COC(=O)/C=C/c2ccc3c(c2)OCO3)cc1 | -2% | 1% | -3% | 1% | .
Cc1ccc(/C(N)=N/OC(=O)N2CCOCC2)cc1 | ? | 2% | 18% | 21% | -23%
COc1ccc(/C=c2\s/c(=C\C(=O)C(C)(C)C)[nH]c2=O)cc1O | 24µM* | -9% | -1% | -3% | .
CN(C)c1ccc(C(=O)OCC(=O)c2ccc[nH]2)cc1 | . | 16µM* | . | . | .
COc1cc(O)ccc1-c1nc2ccc(Br)cn2c1Nc1ccccc1C | 2% | . | . | . | -28%
c1ccc(Oc2cccc(OCCn3cncn3)c2)cc1 | ? | 10% | 0% | 6% | 0%
COc1cc(NC(=S)N2CCCC(CO)C2)cc(OC)c1 (stereo not drawn) | ? | 3% | -2% | 13% | 11%
CCn1nc(C(=O)Nc2ccc(S(=O)(=O)Nc3ncccn3)cc2)c2ccccc2c1=O | -7% | 10% | 1% | 2% | 32%
CNC(=O)c1c(Br)cnn1-c1ccc(C)cc1 | 7.6µM* | ? | 2.8µM* | 3.2µM* | .
O=C(CCCCCN1CCN(c2ccccc2-c2ccccc2)CC1)NC1CCCc2ccccc21 (stereo not drawn) | . | . | -31%[46.1 µM] | -32%[46.1 µM] | .
Cc1ccc(-n2ncc(C(=O)NCCN3CCc4ccccc4C3)c2C2CCN(C(=O)OC(C)(C)C)CC2)cc1 | -3% | . | . | . | .
Cc1ccc(-n2c(C)cc(C(=O)NS(=O)(=O)c3ccc(C)cc3)c2C)cc1 | 2% | 1% | 0% | -5% | 20%
O=C(OCC(=O)c1cccs1)c1cccc(C(=O)OCC(=O)c2cccs2)n1 | 12µM* | -1% | -2% | 9% | 2%
SMILES | FLuc counter | ELG1 genotoxic | NPC1 promoter act | Rab9 promoter act | SMN2 splice enh
CCOc1ccccc1NC(=O)c1ccc2c(c1)CCCN2S(C)(=O)=O | -18% | . | . | . | -12%
CC1=NN(c2ccccc2)C(=O)/C1=C/c1cc2cc(C)ccc2nc1N1CCCCC1 | ? | 10% | ? | ? | ?
COc1ccc(CCC(=O)N2c3ccccc3CC2C)cc1 (stereo not drawn) | ? | ? | 24% | 22% | 39%
O=C(NN=C1CCCC1)c1ccc(Cl)cc1 | -3% | -1% | 15% | 16% | .
Cc1ccc(C(=O)Nc2ccc3c(c2)nc(CCNC(=O)c2ccco2)n3C)cc1 | ? | ? | 3.5µM* | 3.5µM* | .
Cc1ccc(S(=O)(=O)N2CCOCC2)cc1C(=O)OCC(=O)NC1CCCC1 | . | 0% | . | . | .
Cc1ccc(NC(=O)c2csc(-c3ccccc3)c2C)cc1 | 0.095µM* | ? | 0.11µM* | 0.32µM* | -4%
COc1ccc2cc3cc(C(=O)NCCCN4CCc5ccccc5C4)sc3nc2c1 | 9.5µM* | 7% | ? | 4.5µM* | 16µM*
CC(=O)c1cc(-c2ccccc2)n(CC(=O)Nc2ccc(C)cc2C)c1C | 1% | . | . | . | .
Cc1ccccc1-n1c(SCC(=O)Nc2ccc(Cl)cc2Cl)nc(O)cc1=O | ? | . | . | . | -2%
COc1ccc(/C=N/N(C)c2cc(=O)n(C)c(=O)[nH]2)cc1OC | 17µM* | ? | 0% | 5% | 10%
Clc1ccccc1-c1nnc(-c2ccc3c(c2)OCO3)o1 | 2.7µM* | -11% | 1.4µM* | 1.3µM* | 5µM*
COc1cccc(-c2cc3nc(-c4ccccc4)cc(=O)n3[nH]2)c1 | 12µM* | ? | -11% | 0% | .
COc1ccc(N=Nc2[nH]c3ccc(C)cc3c2O)cc1 | -11% | 13% | 7% | 24% | 0%[1.84 µM]
C=CCn1c(C)cc(C(=O)CSc2nc3ccccc3o2)c1C | 1.9µM* | 1.6µM* | 0.63µM* | ? | ?
CC(C)(C)c1ccc(-c2nc(NCc3cccnc3)c3ccccc3n2)cc1 | 3.4µM* | ? | ? | 21% | 25µM*
COc1cccc(-c2c(-c3cc(OC)cc(OC)c3)n(C)c3ccc(-c4cnc(N5CCOCC5)nc4)cc23)c1 | . | 0% | . | . | .
c1ccc(Cn2c(-c3ccco3)nc3nc4ccccc4nc32)cc1 | 2.7µM* | ? | 3.5µM* | 3.2µM* | 16µM*
COc1cc(C2NC(=S)NC3=C2CCc2ccccc23)cc(OC)c1OC (stereo not drawn) | -2% | 3% | -1% | -4% | 5%
COC(=O)c1ccc(/C=N/NC(=O)c2cccc(F)c2)cc1 | -66% | ? | 2µM* | 3.2µM* | 14µM*
Cn1cc(Br)c(C(=O)NNC(=O)c2ccc(Cl)cc2)n1 | 19µM* | ? | 22% | 29% | ?
COCCn1c(=NC(=O)/C=C/c2ccccc2)sc2cc(NC(C)=O)ccc21 | -10% | 2% | 1% | -1% | 15%
CC1CC(C)CN(S(=O)(=O)c2ccc(C(=O)NNC(=O)c3ccccc3F)cc2)C1 (stereo not drawn) | . | 1% | . | . | .
CCN1C(=O)c2ccccc2S(=O)(=O)c2ccc(C(=O)NCc3ccc(C)cc3)cc21 | -5% | . | . | . | -2%
Cc1ccnc(NC(=O)CNC(=O)c2ccc(C)s2)c1 | ? | ? | 15% | -12% | .
O=[N+]([O-])c1ccc2nc(-c3ccc(Cl)cc3)n(OCc3ccccc3)c2c1 | 12µM* | ? | ? | ? | 2%
Cc1ccc2nc(NC(=S)NC(=O)c3ccc(OC(C)C)cc3)sc2c1 | ? | -1% | -18% | 0% | -2%
COc1cccc(/C=C/C(=O)Nc2ccccc2N2CCOCC2)c1 | 17µM* | . | 0% | 9% | .
COC(=O)c1ccccc1NC(=O)Nc1ccc2c(c1)OCO2 | ? | ? | 21% | 26% | -15%
Cc1ccc(S(=O)(=O)N2CCOCC2)cc1NC(=O)COC(=O)C1(C)CC1(Cl)Cl (stereo not drawn) | . | -4% | . | . | .
